Data from PubChem BioAssay (NCATS).
Records with an inconclusive call do not appear. Calls of active or inactive are those of the source. Calls come from the whole dose curve; as a rule, active = well fitted inhibition curve with a large enough effect; inconclusive = small, poorly fitted or top-dose-only effect; inactive = flat fitted curve, though single readings scatter.

How the values were obtained:
CRL-7250 = normal cell line; assay: Cytotoxic Profiling of Annotated Libraries Using Quantitative High-Throughput Screening (AID 1296008); conditions: Five cell lines viability, CellTiter-Glo ATP luminescence, 48-72 h; max response: active compounds read low; for max response: % is set by controls: 0 for no effect and ±100 for the full control effect
Procedure, shortened: (§1)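 Compounds were pin-transferred onto cells and incubated 48 or 72 hr at 37 degree Celsius, 95% humidity. CellTiter-Glo was added, plates sat 10 min at room temperature, then ATP-coupled luminescence was imaged as the viability read-out.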

HEK293 = assay: as above; conditions: Five cell lines viability, CellTiter-Glo ATP luminescence, 48-72 h; max response: active compounds read low
Procedure, shortened: as §1

HaCat = assay: as above; conditions: Five cell lines viability, CellTiter-Glo ATP luminescence, 48-72 h; max response: active compounds read low
Procedure, shortened: as §1

KB-3-1 = assay: as above; conditions: Five cell lines viability, CellTiter-Glo ATP luminescence, 48-72 h; max response: active compounds read low
Procedure, shortened: as §1

NIH3T3 = assay: as above; conditions: Five cell lines viability, CellTiter-Glo ATP luminescence, 48-72 h; max response: active compounds read low
Procedure, shortened: as §1

HEK293T = assay: qHTS assay to identify novel small-molecules to repurpose for Merkel cell carcinoma treatment (AID 1296009); conditions: MCC and control cell lines, CellTiter-Glo viability, 72 h; series mostly up to 44.8 µM
Procedure, shortened: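 qHTS format: cells treated with library compounds in DMSO across 8 (NPC) or 11 (MIPE) concentrations. Readout after 72 hr at 37 degree celsius was CellTiter-Glo luminescence.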
Note: nearly all actives have a fitted effect of over 60% in size.

CC(C)C(=O)c1cn(CC(=O)COc2ccc(Oc3ccccc3)cc2)c2ccc(C(=O)O)cc12
inactive: max response (CRL-7250) 3.02% | outcome (HEK293) | max response (HaCat) -4.02% | max response (KB-3-1) -0.497% | max response (NIH3T3) -1.24% | Potency (HEK293T)

CC1(CO)CC[C@]2(C(=O)O[C@@H]3O[C@H](CO)[C@@H](O)[C@H](O)[C@H]3O)CC[C@]3(C)C(=CCC4[C@@]5(C)C[C@H](O)[C@H](O[C@@H]6OC[C@@H](O)[C@H](O)[C@H]6O)[C@@](C)(CO)C5CC[C@]43C)C2C1 (stereo not given in full)
inactive: outcome (CRL-7250) | outcome (HEK293) | max response (HaCat) -24.8% | outcome (KB-3-1) | max response (NIH3T3) 2.22% | outcome (HEK293T) inactive [at 9.27 µM]

O=C(O)c1cnn(-c2nc3cc(OC(F)(F)F)c(Cl)cc3[nH]2)c1
inactive: max response (CRL-7250) -25.2% | outcome (HEK293) | max response (HaCat) 3.71% | max response (KB-3-1) 4.77% | outcome (NIH3T3) | Potency (HEK293T)

C[C@@H]1O[C@@H](O[C@H]2[C@H](OC(=O)C34CCC(C)(C)CC3C3=CCC5C6(C)CC(O)C(O[C@@H]7O[C@H](CO)[C@@H](O)[C@H](O)[C@H]7O)C(C)(C(=O)O)C6CCC5(C)C3(CO)CC4)O[C@H](C)[C@H](O)[C@@H]2O)[C@H](O)[C@H](O)[C@H]1O[C@@H]1OC[C@@H](O)[C@H](O)[C@H]1O (stereo not given in full)
inactive: max response (CRL-7250) -4.64% | outcome (HEK293) | max response (HaCat) 3.66% | outcome (KB-3-1) | max response (NIH3T3) 2.3% | outcome (HEK293T) inactive [at 9.27 µM]

C=C(C)[C@@H](C)[C@H]1O[C@]23C[C@]4(CO2)C(CCC2[C@@]5(C)CC[C@H](O[C@@H]6OC[C@H](O)[C@H](O[C@@H]7O[C@H](CO)[C@@H](O)[C@H](O)[C@H]7O)[C@H]6O[C@@H]6O[C@@H](CO)[C@H](O)[C@H]6O)C(C)(C)C5CC[C@]24C)C3[C@@](C)(O)[C@@H]1OC(C)=O (stereo not given in full)
inactive: outcome (CRL-7250) | outcome (HEK293) | max response (HaCat) -4.68% | max response (KB-3-1) -3.84% | outcome (NIH3T3) | outcome (HEK293T) inactive [at 9.27 µM]

COc1cc(C2OCC3C(c4ccc(OC5OC(CO)C(O)C(O)C5O)c(OC)c4)OCC23)ccc1O (stereo not given)
inactive: max response (CRL-7250) -7.16% | outcome (HEK293) | max response (HaCat) -4.17% | max response (KB-3-1) -0.0986% | max response (NIH3T3) -0.3% | Potency (HEK293T)

CC1NC(=O)C(Cc2c[nH]c3ccccc23)NC1=O (stereo not given)
inactive: max response (CRL-7250) 2.89% | outcome (HEK293) | max response (HaCat) 2.4% | max response (KB-3-1) 6.79% | max response (NIH3T3) 2.54% | Potency (HEK293T)

CCC(C)/C=C(C)/C=C/C1=CC2=C(Cl)C(=O)C(C)(OC(C)=O)C(=O)C2=CN1CCCC(=O)O (stereo not given)
inactive: outcome (CRL-7250) | outcome (HEK293) | max response (HaCat) -6.78% | outcome (KB-3-1) | max response (NIH3T3) -0.464% | Potency (HEK293T)

CC(c1c[nH]c2ccccc12)C(O)C(=O)O (stereo not given)
inactive: max response (CRL-7250) -1.71% | outcome (HEK293) | max response (HaCat) -10.2% | outcome (KB-3-1) | max response (NIH3T3) 3.62% | Potency (HEK293T)

CCCn1cnc2c(NCc3ccccc3)nc(N[C@H](CC)CO)nc21
inactive: max response (CRL-7250) -7.86% | outcome (HEK293) | max response (HaCat) 0.198% | outcome (KB-3-1) | outcome (NIH3T3) | Potency (HEK293T)

C=CC1(C)CC2=CCC3C(C)(C(=O)O)CCCC3(C)C2CC1OC(C)=O (stereo not given)
inactive: outcome (CRL-7250) | outcome (HEK293) | max response (HaCat) -6.85% | max response (KB-3-1) 0.0592% | outcome (NIH3T3) | Potency (HEK293T)

CC1(C)CCC(C)(C)c2cc3c(cc21)Sc1ccccc1N=C3c1ccc(C(=O)O)cc1
inactive: outcome (CRL-7250) | outcome (HEK293) | max response (HaCat) -6.28% | max response (KB-3-1) -15.5% | max response (NIH3T3) 3.93% | Potency (HEK293T)

C=C1CCC2C(C)(C(=O)O)CC(O)CC2(C)C1CC/C(C)=C/C(=O)O (stereo not given)
inactive: max response (CRL-7250) -3.85% | outcome (HEK293) | max response (HaCat) 3.69% | max response (KB-3-1) 5.42% | outcome (NIH3T3) | Potency (HEK293T)

COC1C2=C(COC2=O)C2(C)CCCC(C)(CO)C2C1OC(=O)c1ccccc1 (stereo not given)
inactive: outcome (CRL-7250) | outcome (HEK293) | max response (HaCat) -2.64% | outcome (KB-3-1) | outcome (NIH3T3) | Potency (HEK293T)

CO[C@@H]1CC[C@H](OC[C@]2(COC(=O)c3ccc(C)[nH]3)[C@H](OC(C)=O)CC[C@@]3(C)[C@@H]4CC=C(C)[C@@H](C5=C(O)C(=O)OC5O)[C@]4(C)CC[C@@H]32)O[C@H]1C (stereo not given in full)
inactive: outcome (CRL-7250) | outcome (HEK293) | max response (HaCat) -0.118% | outcome (KB-3-1) | max response (NIH3T3) -6.06% | Potency (HEK293T)

C[C@@H]1O[C@@H](O[C@H]2[C@H](O[C@H]3[C@H](O[C@H]4CC[C@@]5(C=O)C(CC[C@]6(C)C5CC=C5C7CC(C)(C)C[C@@H](O)[C@]7(C)CC[C@]56C)C4(C)C)O[C@H](C(=O)O)[C@@H](O)[C@@H]3O)OC[C@@H](O)[C@@H]2O)[C@H](O)[C@H](O)[C@H]1O (stereo not given in full)
inactive: outcome (CRL-7250) | outcome (HEK293) | max response (HaCat) -16.7% | max response (KB-3-1) 7.57% | outcome (NIH3T3) | outcome (HEK293T) inactive [at 9.27 µM]

Cc1c(CN(C)C(=O)/C=C/c2cnc3c(c2)CCC(=O)N3)oc2ccccc12
inactive: outcome (CRL-7250) | outcome (HEK293) | max response (HaCat) 1.29% | max response (KB-3-1) 9.61% | max response (NIH3T3) -2.06% | Potency (HEK293T)

N#CC1C(=O)Nc2scc(-c3ccc(-c4ccccc4O)cc3)c2C1=O (stereo not given)
inactive: max response (CRL-7250) -4.61% | outcome (HEK293) | max response (HaCat) 1.11% | outcome (KB-3-1) | outcome (NIH3T3) | Potency (HEK293T)

COc1ccc2c(c1)O[C@H](O[C@@H]1O[C@H](CO)[C@@H](O)[C@H](O)[C@H]1O)C(=O)N2
inactive: outcome (CRL-7250) | outcome (HEK293) | max response (HaCat) -4.71% | outcome (KB-3-1) | outcome (NIH3T3) | Potency (HEK293T)

Nc1nc(CC(=O)Nc2ccc(CCNCC(O)c3ccccc3)cc2)cs1 (stereo not given)
inactive: max response (CRL-7250) 2.98% | outcome (HEK293) | max response (HaCat) -9.93% | outcome (KB-3-1) | outcome (NIH3T3) | Potency (HEK293T)

COc1ccc([C@@H]2N[C@H](C(=O)O)Cc3c2[nH]c2ccccc32)cc1CN1CCN(c2ccccc2F)CC1
inactive: max response (CRL-7250) -3.7% | outcome (HEK293) | max response (HaCat) 1.36% | max response (KB-3-1) -4.47% | outcome (NIH3T3) | Potency (HEK293T)

C/C(=C/CCC(CO)C1CCC2(C)C3CCC4C(C)(C)C(OC5OC(CO)C(O)C(O)C5O)CC(O)C45CC35CCC12C)COC1OC(CO)C(O)C(O)C1O (stereo not given)
inactive: outcome (CRL-7250) | outcome (HEK293) | max response (HaCat) -8.45% | max response (KB-3-1) -1.63% | max response (NIH3T3) 0.608% | Potency (HEK293T)

C[C@@H]1O[C@@H](O[C@H]2[C@H](O[C@H]3CC[C@@]4(C)C(CC[C@]5(C)C4CC=C4C6CC(C)(C)CC[C@]6(C(=O)O[C@@H]6O[C@H](CO[C@@H]7O[C@H](CO)[C@@H](O[C@@H]8O[C@@H](C)[C@H](O)[C@@H](O)[C@H]8O)[C@H](O)[C@H]7O)[C@@H](O)[C@H](O)[C@H]6O)CC[C@]45C)[C@]3(C)CO)OC[C@H](O)[C@@H]2O)[C@H](O)[C@H](O)[C@H]1O (stereo not given in full)
inactive: outcome (CRL-7250) | outcome (HEK293) | max response (HaCat) -8.43% | max response (KB-3-1) 4.12% | max response (NIH3T3) -6.66% | outcome (HEK293T) inactive [at 9.27 µM]

C=C/C=C/[C@@H]1OC[C@H](/C=C/C=C/C)[C@H]1O
inactive: max response (CRL-7250) -3.1% | outcome (HEK293) | max response (HaCat) -9.46% | outcome (KB-3-1) | max response (NIH3T3) -1.27% | Potency (HEK293T)

CC1OC(OC2C(CO)OC(OCC3OC(OC(=O)C45CCC(C)(C)CC4C4=CCC6C7(C)CCC(OC8OC(C(=O)O)C(O)C(OC9OC(CO)C(O)C(O)C9O)C8O)C(C)(C)C7CCC6(C)C4(C)CC5)C(O)C(O)C3O)C(O)C2O)C(O)C(O)C1O (stereo not given)
inactive: outcome (CRL-7250) | outcome (HEK293) | max response (HaCat) -1.82% | outcome (KB-3-1) | max response (NIH3T3) 3.49% | outcome (HEK293T) inactive [at 9.27 µM]
